Assay outcomes (PubChem BioAssay)
ssDAF-12 act – S. stercoralis DAF-12 nuclear receptor activators, primary screen, cell-based, luminescence, HEK293, GRIP1 co-expression, lit1-tk-luc | activation, % at 6.8 µM | 370,000 compounds, 1% hits | HEK293 ssDAF-12/GRIP1 lit1-tk-luc reporter; % of 3 µM dafachronic acid response | Nuclear hormone receptor DAF-12 (Strongyloides stercoralis) | AID 652126, 2013;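 active = activation above the mean over all tested compounds plus 3 SD, cut at about 0.9% in these data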;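 note: 0% = DMSO-only wells and 100% = 3 µM delta7-dafachronic acid wells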
DAX1 inh-1 – DAX1 (NR0B1) inhibitors on StAR promoter, primary screen, cell-based, luminescence, SF-1 (NR5A1), full-length DAX-1 | HEK293T StAR-luciferase reporter, SF-1/DAX-1 repression relief | 370,000 compounds, 1.1% hits | AID 652010, 2013 | inhibition, % at 6.8 µM;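 active = inhibition above the mean over all tested compounds plus 3 SD, cut at about 3.6% in these data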;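 note: 0% = DAX-1 cells with DMSO and 100% = cells lacking DAX-1 with DMSO; higher inhibition means more luminescence from relief of DAX-1 repression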
hcDAF-12 act – H. contortus DAF-12 nuclear receptor activators, primary screen, cell-based, luminescence, HEK293, lit1-tk-luc reporter; activation, % at 6.8 µM; 370,000 compounds, 1.4% hits; HEK293 hcDAF-12 lit1-tk-luc reporter; 0% DMSO, 100% Δ7-dafachronic acid;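 active = activation above the mean of all tested compounds plus 3 SD, cut at about 5.5% in these data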;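 note: 100% = response to 3 µM Δ7-dafachronic acid high control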
DAX1 inh-2 – DAX1 (NR0B1) inhibitors, primary screen, cell-based, HEK293, Gal4-DAX1, luciferase luminescence; HEK293 Gal4-DAX1 luciferase reporter; 340,000 compounds, 0.99% hits; AID 504766, 2011; inhibition, % at 6.75 µM;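 active = inhibition above the mean over all tested compounds plus 3 SD, cut at about 4.2% in these data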;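 note: 0% = DAX1-transfected cells with DMSO and 100% = empty-vector control cells with DMSO; inhibition shows as a rise in luminescence from relieved DAX1 repression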
Target sequence (P51843 207-470 limits assumed): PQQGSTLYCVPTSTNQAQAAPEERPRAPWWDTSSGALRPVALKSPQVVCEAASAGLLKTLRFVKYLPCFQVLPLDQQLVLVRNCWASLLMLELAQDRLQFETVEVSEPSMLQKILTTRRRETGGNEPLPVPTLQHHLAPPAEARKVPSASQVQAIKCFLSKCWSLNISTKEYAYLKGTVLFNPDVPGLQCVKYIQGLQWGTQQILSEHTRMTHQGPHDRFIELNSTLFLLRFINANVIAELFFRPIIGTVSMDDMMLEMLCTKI
hgDAF-12 ag – H. glycines DAF-12 receptor agonists, primary screen, cell-based, luminescence, HEK293, GAL4 fusion, UAS-luciferase. Nuclear hormone receptor DAF-12 (Heterodera glycines), GAL4 fusion. HEK293 GAL4-hgDAF12 UAS-luciferase reporter, agonist luminescence; normalized to butyrate control. activation, % at 6.8 µM. 370,000 compounds, 1.8% hits;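 active = activation above a cutoff set at the mean of all screened compounds plus 3 SD, cut at about 10% in these data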;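 note: 0% = DMSO wells and 100% = sodium butyrate wells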
Starred values were filed as active, the others as inactive; / = no result shown. Hits are enriched below; roughly 4.1% of the tested compounds scored in any of these assays.

SMILES | ssDAF-12 act | DAX1 inh-1 | hcDAF-12 act | DAX1 inh-2 | hgDAF-12 ag
O=C(NC1CCCCC1)c1cc2cc(Br)ccc2o1 | 0.0 | 0.1 | 3.5 | 3.1 | 9.0
COc1cc(O)c(C(C)=O)c(CC(=O)O)c1 | 0.9* | 0.3 | -1.1 | -1.1 | -2.5
CC1(C)CC(=O)C=C(Nc2ccccc2NC(=O)c2cc(Cl)ccc2F)C1 | -0.8 | -1.3 | 0.7 | / | 1.9
CS(=O)(=O)N1CCc2cc(C(=O)Nc3ccccc3Cl)ccc21 | -0.9 | 1.0 | -0.7 | 20.9* | 3.5
Cc1nn(CCOc2ccccc2)c(=O)n1-c1c(F)cccc1F | -0.8 | 2.2 | 2.5 | 3.5 | 10.6*
COc1ccc(-n2nnnc2SCC(=O)Nc2c(C)n[nH]c2C)cc1 | -0.8 | -1.1 | -1.2 | -1.8 | 0.7
CC(C)(C)NC(=O)C(c1cccnc1)N(C(=O)c1cccs1)c1ccc(C(C)(C)C)cc1 (centres undefined) | -1.4 | / | 1.0 | / | 0.9
CC(=O)Nc1ccc(NC(=O)c2nc(S(=O)(=O)Cc3cccc(C)c3)ncc2Cl)cc1 | -1.2 | 4.0* | -3.3 | -0.1 | -4.8
Cn1c2c(c(=O)n(C)c1=O)[C@@]1(C(=O)Nc3ccccc31)C(C#N)=C(N)O2 | -0.9 | 0.2 | 1.5 | -0.6 | -4.2
Cc1cc(C)cc(C(=O)N2CCCCC2)c1 | -0.4 | -1.9 | -1.0 | 1.5 | -2.4
O=C(COC(=O)Cc1c(Cl)cccc1Cl)Nc1ccc2[nH]c(=O)[nH]c2c1 | -0.9 | -0.6 | -2.1 | 0.4 | 1.0
O=C(CCO)c1ccc(O)cc1 | -0.9 | 0.8 | -1.2 | 4.3* | 2.9
CCOC12NC(=O)CC(=O)N1C(c1ccccc1)=CS2 (centres undefined) | -0.7 | 0.4 | 0.3 | 4.5* | 4.0
Cc1ccc(OCc2nnc(SCC(=O)Nc3ccccc3-c3ccccc3)n2Cc2ccco2)cc1 | -0.9 | -2.3 | -2.8 | / | 1.8
O=C(Nc1ccc2nccnc2c1)Nc1ccccc1Cl | -1.6 | 0.4 | -0.8 | 1.6 | 11.0*
CC(C)(C)NC(=O)C(Cc1ccccc1)NS(=O)(=O)c1ccc2c(c1)CCC(=O)N2 (centres undefined) | -1.4 | -0.3 | 0.2 | 0.4 | -0.4
O=C(CSc1nc2ccccc2[nH]1)c1c[nH]c2ccccc12 | -1.8 | -0.1 | -2.0 | 0.9 | 2.5
O=C(Nc1cnc2sccn2c1=O)c1ccccc1Cl | -0.7 | 3.9* | 2.7 | 0.4 | 8.9
Cc1ccc(Cc2c(-c3cccc(Cl)c3)nc3ccc(C)cn23)cc1 | -0.3 | 1.6 | 0.8 | / | 9.5
COCCNC(=O)c1c(N)[nH]c(C(=O)c2ccc(Br)cc2)c1-c1ccc(Br)cc1 | -0.6 | 1.1 | -0.1 | / | -2.5
Cc1ccc(Cc2c(-c3ccccc3)nc3c(Cl)cc(C(F)(F)F)cn23)cc1 | 1.7* | 0.6 | 2.3 | / | 2.0
CC1(C)OC2COC(c3[nH]nc4c(=O)[nH]c(=O)[nH]c34)C2O1 (centres undefined) | 0.2 | 0.6 | 0.2 | 0.2 | -0.8
COc1ccc(NC(=O)CCSc2ccc(F)cc2)cc1 | -0.3 | 3.1 | 2.6 | 4.2* | 9.7
O=C(Nc1ccc(S(=O)(=O)N2CCCC2)cc1)c1cncc(Br)c1 | -1.7 | -2.3 | -1.1 | -1.2 | -2.3
S=c1nc(-c2ccccc2)c(-c2ccccc2)n[nH]1 | -1.3 | -0.2 | -0.5 | 1.3 | 2.6
SMILES | ssDAF-12 act | DAX1 inh-1 | hcDAF-12 act | DAX1 inh-2 | hgDAF-12 ag
CCc1ccccc1NC(=O)C1CCC(=O)N(c2ccc(OC)cc2)C1c1ccc(OC)cc1 (centres undefined) | -0.6 | 1.6 | 0.5 | / | 0.4
NC(=S)N/N=C/c1c[nH]c2ccccc12 | 1.8* | -0.5 | 4.9 | -1.3 | 0.8
CCC(=O)Nc1nnc(/C=C/c2ccccc2)s1 | -0.7 | 1.1 | 0.0 | 5.3* | 6.1
C/C(=N/NC(=O)c1ccc(Br)o1)C(C)C | -0.7 | 2.4 | 1.5 | 1.5 | 10.7*
Cc1ccc(-c2nc3ccc(Cl)cn3c2Cc2ccsc2)cc1 | -0.1 | 4.2* | 3.4 | / | 12.8*
Cn1cc(CC(=O)Nc2ccc(Oc3cccnc3)cc2)c2ccccc21 | -1.6 | 0.7 | -1.8 | / | 0.6
CCOC(=O)c1cccc(N2CC3CNC(=O)C2(C(=O)OC)N3C)c1 (centres undefined) | -1.5 | 1.1 | -0.4 | -0.3 | 2.2
O=C(/C=C/c1ccccc1)Nc1cccc(C(=O)NCc2ccccc2)c1 | -1.2 | -0.5 | -2.0 | / | 1.5
CCN(CC)C(=S)SCC(=O)c1ccc(F)cc1 | 1.1* | 2.4 | 3.2 | 1.8 | 9.4
Oc1ccc(-c2csc(Nc3ncccn3)n2)cc1O | -0.1 | 3.5 | 5.5 | 0.2 | 9.8
COc1ccc(Cn2ccc3ccc(-c4ccc5ccn(Cc6ccccc6F)c5c4)cc32)cc1 | 0.1 | -1.4 | 1.1 | / | 2.5
O=C(NN=C1C2CC3CC(C2)CC1C3)c1ccncc1 | -1.3 | 0.2 | 1.8 | 0.6 | -0.3
COc1ccc(NC(=O)N2CCCCC2c2cccnc2)cc1 (centres undefined) | -0.2 | 0.6 | 5.6* | 0.0 | 11.0*
CNS(=O)(=O)c1cccc(C(=O)OCC(=O)Nc2ccc(-c3nc4ccc(C)cc4s3)cc2)c1 | / | / | / | 2.4 | /
Cc1nc(Nc2ccncc2)c2oc3ccccc3c2n1 | -1.2 | -0.5 | 0.0 | -0.2 | 3.8
COC(=O)c1cc(=O)nc(NN=Cc2ccccc2O)s1 | -0.8 | 1.4 | 0.4 | / | 1.2
Cc1ccccc1OC(=O)C1C(c2ccccc2)C(C(=O)O)C1c1ccccc1 (centres undefined) | 0.1 | 0.4 | 5.0 | 5.0* | 3.0
COc1ccc(CNC(=O)Cn2cc3c(n2)CCCCC3)cc1 | -0.7 | 0.4 | -1.6 | 5.7* | -3.5
CC(=O)c1cccc(NC(=O)NCc2ccc3c(c2)OCO3)c1 | -0.5 | -2.8 | -1.6 | 1.9 | -0.3
O=C(NC1CCCCN(Cc2ccc(Cl)cc2)C1=O)c1cccc2nsnc12 (centres undefined) | -0.2 | -1.4 | -0.4 | / | 0.1
CCN(CC)C(=O)Oc1ccc2cc(Br)ccc2c1 | -1.5 | 0.9 | 6.3* | -0.4 | 5.3
O=C(NCCCN1CCCC1=O)c1cc2nc(-c3ccco3)cc(C(F)(F)F)n2n1 | 1.0* | -0.4 | 1.2 | -0.5 | -2.6
CCCNC(=O)CCn1nc(-c2ccc(Cl)cc2)c2ccccc2c1=O | -2.0 | 0.1 | -1.6 | 5.4* | 4.4
O=C(CSc1nc2ncccc2[nH]1)NCc1ccccc1 | -1.2 | -0.5 | -2.0 | 4.7* | -0.4
COc1ccc2c(c1)[C@@H](NC(=O)c1ccncc1)[C@H](C)[C@H]2c1ccccc1 | -0.7 | -0.2 | -0.5 | / | 4.4
